Assay [1] deals with Cellular tumor antigen p53 (Homo sapiens) (UniProt P04637). The assay can be described thus: Primary qHTS for small molecule compounds that upregulate eGFP-tagged delta133p53alpha (in N-terminal) cells. (AID 2060322).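 For activation: series mostly up to about 56 µM; 0% = DMSO vehicle and 100% = reference activator.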 Note: nearly all actives have a fitted effect of over 75% in size. Note: potency is the fitted concentration of half-maximal effect. To be noted: NCI-H358 eGFP-delta133p53alpha fluorescence, 24 h; activation: stronger effect = higher value. An outline of the steps: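 NCI-H358 cells pre-induced 24 h with 10 ng/ml doxycycline to express N-terminal eGFP-delta133p53alpha, then dosed 24 h at 37C without doxycycline; fixed, Hoechst-stained, GFP intensity by laser scanning cytometry, normalized to DMSO (0%) and 57.5 uM 5-azacytidine (100%).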
For orientation: In qHTS, concentration-response curves come from the screen itself.

The target in assay [2] is Aldehyde dehydrogenase, mitochondrial (Homo sapiens) (UniProt P05091). The assay can be described thus: qHTS for Inhibitors of the Aldehyde Dehydrogenase Family (ALDH2) Primary screen (AID 2061308).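 Note: plate controls were vehicle for no effect and reference inhibitor for full effect; nearly all actives have a fitted effect of over 55% in size.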
Assay [3] deals with Retinaldehyde dehydrogenase 3 (Homo sapiens) (UniProt P47895). The assay can be described thus: qHTS for Inhibitors of the Aldehyde Dehydrogenase Family (ALDH1A3) Validation screen (AID 2061312). Note: % is set by controls: 0 for no effect and ±100 for the full control effect; nearly all actives have a fitted effect of over 45% in size.
Assay [4] shares this target. The assay can be described thus: qHTS for Inhibitors of the Aldehyde Dehydrogenase Family (ALDH1A3) Primary screen (AID 2061315).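 Note: plate controls were DMSO vehicle for no effect and reference inhibitor for full effect.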
The nature of assay [5]: BET inhibitor-based combinations targeting novel dependencies in MECOM-rearranged (r) AML: UCSD-AML1 cell line (AID 2202235). Note: nearly all actives have a fitted effect of over 40% in size. Note: potency is the fitted concentration of half-maximal effect. The method in brief:
(§1)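 Cells at 500/well were exposed for 48 hr to MIPE v5.0 drugs as 11-point dose curves. Viability was read by CellTiter-Glo luminescence and normalized to DMSO and empty-well controls. Activity was expressed as AUC and per-cell-line Z-AUC.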

A short description of assay [6]: BET inhibitor-based combinations targeting novel dependencies in MECOM-rearranged (r) AML: AML-191 cell line (AID 2202236; note: nearly all actives have a fitted effect of over 35% in size; note: potency is the fitted concentration of half-maximal effect). An outline of the steps:
(§2)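 AML cell lines seeded at 500 cells/well, treated with 11-point dose curves for 48 h. Viability by CellTiter-Glo luminescence, normalised to DMSO and empty wells; activity expressed as AUC and per-cell-line Z-transformed AUC.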

A short description of assay [7]: BET inhibitor-based combinations targeting novel dependencies in MECOM-rearranged (r) AML: SET-2 cell line (AID 2202231).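 For viability: plate controls were DMSO treated cells for no effect and wells without cells for full effect.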 Note: nearly all actives have a fitted effect of over 35% in size. Note: potency is the fitted concentration of half-maximal effect. To be noted: SET-2 AML cells viability, CellTiter-Glo luminescence, 48 h; viability: stronger effect = lower value, concentration not given here. An outline of the steps:
as §2
In general terms: Cellular ATP, detected with luciferase, serves as a proxy for viable cell number.

Assay [8] is described as follows: BET inhibitor-based combinations targeting novel dependencies in MECOM-rearranged (r) AML: OCI-AML3 cell line (AID 2202232). Note: nearly all actives have a fitted effect of over 35% in size. Note: potency is the fitted concentration of half-maximal effect. Conditions: Potency: OCI-AML3 viability. An outline of the steps:
as §2

Assay [9] in a line: BET inhibitor-based combinations targeting novel dependencies in MECOM-rearranged (r) AML: HNT-34 cell line (AID 2202234). Note: nearly all actives have a fitted effect of over 35% in size. Note: potency is the fitted concentration of half-maximal effect. The method in brief: as §1
The nature of assay [10]: BET inhibitor-based combinations targeting novel dependencies in MECOM-rearranged (r) AML: AML-194 cell line (AID 2202237; note: nearly all actives have a fitted effect of over 40% in size; note: potency is the fitted concentration of half-maximal effect). The method in brief:
as §2

A short description of assay [11]: BET inhibitor-based combinations targeting novel dependencies in MECOM-rearranged (r) AML: MV-4-11 cell line (AID 2202233). Note: nearly all actives have a fitted effect of over 45% in size. Note: potency is the fitted concentration of half-maximal effect. An outline of the steps: as §1

Each structure is given as a SMILES string. Several values for one entry are separate records, joined by “and”; a condition that tells them apart may be missing. Equal entries are not always repeated. Inconclusive results are not listed. Values without a mark were called inactive. Activity calls are given as the source filed them. Calls come from the whole dose curve; as a rule, active = well fitted curve in the direction sought with a large enough effect; inconclusive = small, poorly fitted or top-dose-only effect, or another doubt; inactive = no such curve, though single readings can be large; an effect the other way counts as inactive or inconclusive.

One may read the viability as a read-out of living cells in per cent, often relative to untreated cells.

Cellular tumor antigen p53 (Homo sapiens), sequence (P04637 whole entry, looked up): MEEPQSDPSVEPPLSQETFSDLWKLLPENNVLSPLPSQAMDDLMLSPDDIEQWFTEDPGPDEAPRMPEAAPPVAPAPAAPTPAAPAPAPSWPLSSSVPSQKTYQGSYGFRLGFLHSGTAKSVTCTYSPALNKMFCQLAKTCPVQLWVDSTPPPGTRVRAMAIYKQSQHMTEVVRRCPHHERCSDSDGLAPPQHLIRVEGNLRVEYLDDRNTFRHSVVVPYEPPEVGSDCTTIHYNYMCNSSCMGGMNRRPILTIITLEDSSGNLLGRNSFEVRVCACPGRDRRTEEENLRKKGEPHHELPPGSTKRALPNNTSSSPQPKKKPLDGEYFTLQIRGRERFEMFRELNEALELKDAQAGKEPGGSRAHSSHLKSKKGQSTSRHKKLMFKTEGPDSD

Take `CCNC(=O)CC1N=C(c2ccc(Cl)cc2)c2cc(OC)ccc2-n2c(C)nnc21` (configuration not stated): in [1], the activation is -24.1% and -15% and -22.4%. For the same compound, the Potency result in assay [2], in assay [3] and in assay [4] was “inactive” throughout. Besides, the Potency is 9340 nM (active) in assay [5] and 13200 nM (active) in assay [6].
`O=C(Oc1ccc([N+](=O)[O-])cc1)N1CCN(Cc2cccc(Oc3ccccc3)c2)CC1`: the activation in assay [1] was 1.36% and 1.43%. Besides, the Potency entry in assay [2], in [3], in [4], in assay [8], in [9] and in assay [5] was “inactive” throughout. In addition, the Potency entry in assay [6] and in assay [10] was “inactive” throughout. Moreover, in assay [7], the viability was 110%.
Turning to `Cc1sc2c(c1C)C(c1ccc(Cl)cc1)=N[C@@H](CC(N)=O)c1nnc(C)n1-2`, the activation in assay [1] is 10%. Further, the Potency result in assay [2], in [3] and in [4] was “inactive” in each case. Also, the Potency in assay [8] is 105 nM (active); in assay [11] it was 83.3 nM (active); in assay [6], 209 nM (active).
With `CC[C@H]1/C=C\C=C/C[C@@H](C)[C@H](O)[C@@](C)(O)C(=O)[C@@H](C)[C@H](O)[C@@H](C)C(=O)[C@@H](C)[C@H](O)[C@@H](C)/C=C\C(=O)O[C@@H]2[C@H](C)[C@H](CC1)O[C@]1(CC[C@H](C)[C@H](C[C@@H](C)O)O1)[C@H]2C`, the activation in assay [1] is 26.3%. Moreover, the Potency entry in assay [2], in assay [3] and in assay [4] was “inactive” each time. For the same compound, the Potency in [7] was 4170 nM (active); in assay [11] it was 26.3 nM (active); in [9], 46.8 nM (active); in [5] it was 7420 nM (active); in assay [6] it was 1180 nM (active); in assay [10], 2950 nM (active).
Regarding `CC(=O)N1N=C(c2ccc(N)cc2)c2cc3c(cc2C[C@H]1C)OCO3`, the activation in assay [1] was -0.955%. In addition, the Potency entry in assay [2], in [3], in assay [4], in [11], in assay [9] and in [5] was “inactive” throughout. Also, the Potency entry in [6] and in assay [10] was “inactive” in each case. For the same compound, the viability in assay [7] was 93.4%.
Take `CCc1c(C(=O)C(N)=O)c2c(OCC(=O)O)cccc2n1Cc1ccccc1`: the activation in assay [1] is -24.6% and -2.39%. Further, the Potency result in [2], in assay [3], in [4], in [8] and in assay [9] was “inactive” throughout.
As for `CN[C@H]1[C@H](O)[C@H](O[C@@H]2[C@@H](O)[C@H](O[C@H]3O[C@H]([C@H](C)O)[C@@H](O)[C@H](O)[C@H]3N)[C@@H](N)C[C@H]2N)OC[C@@]1(C)O`, the activation in [1] was -4.3%. Besides, the Potency entry in assay [2], in assay [3] and in assay [4] was “inactive” each time.
For `CCOc1ccccc1-n1c(C(C)N2CCN(C(=O)COc3ccc(Cl)cc3)CC2)nc2ccccc2c1=O` (configuration not stated), in [1], the activation is 0.955%. The Potency result in assay [2], in assay [3] and in assay [4] was “inactive” each time. Moreover, the Potency in assay [7] was 1320 nM (active); in assay [10], 4680 nM (active).
On to `CC(=O)Nc1ccc(OC[C@](C)(O)C(=O)Nc2ccc([N+](=O)[O-])c(C(F)(F)F)c2)cc1`, for which the activation in assay [1] is 44.3% and 23.4%. For the same compound, the Potency entry in [2], in [3], in assay [4], in assay [8], in assay [11] and in assay [9] was “inactive” in each case. For the same compound, the Potency entry in assay [6] and in assay [10] was “inactive” throughout.
For `O=c1[nH]c2ccc(Cl)cc2c(N[C@@H]2CN3CCC2CC3)c1-c1nc2ccccc2[nH]1`, the Potency in [1] is 17.2 µM (active) and 2.69 µM (active); in [7] it was 332 nM (active); in assay [11], 74.2 nM (active); in assay [9] it was 590 nM (active); in assay [5] it was 417 nM (active); in [6], 417 nM (active). In addition, the Potency in assay [10] was 332 nM (active). For the same compound, the Potency entry in [2], in [3] and in [4] was “inactive” in each case.
For the compound `CCN(CC)C(=O)c1ccc(C2=CC3(CCNCC3)Oc3cccc(O)c32)cc1`, in [1], the activation is -5.25%. The Potency entry in assay [2], in assay [3], in [4], in [8], in assay [11] and in [9] was “inactive” throughout. The Potency result in assay [5] and in assay [6] was “inactive” each time. Further, the viability in [7] was 99.6%.
For `COc1ccc2[nH]c(-c3ccccc3)c(CCN(C)C)c2c1`, in assay [1], the activation was -11%. In addition, the Potency result in [2], in assay [3] and in [4] was “inactive” each time.
For the compound `Cc1c(N2C(=O)[C@@H]3[C@H](O)CCN3C2=O)ccc(C#N)c1Cl`, the activation in assay [1] is 3.82%. Moreover, the Potency entry in assay [2] and in assay [4] was “inactive” throughout.
For the compound `CC1=CC2OC3[C@H](O)C[C@@](C)([C@]34CO4)[C@@]2(CO)[C@H](O)C1=O` (some centres not stated), the Potency in [1] is 23.9 µM (active). Besides, the Potency result in [2] and in [4] was “inactive” in each case.
Take `Cc1sc2c(c1C)C(c1ccc(Cl)cc1)=NC(CC(=O)Nc1ccc(O)cc1)c1nnc(C)n1-2` (configuration not stated): the activation in assay [1] was -21.2%. Further, the Potency result in assay [2], in assay [3] and in assay [4] was “inactive” throughout. For the same compound, the Potency in assay [7] was 1320 nM (active); in assay [8], 263 nM (active); in assay [11], 296 nM (active); in [5] it was 742 nM (active).
As for `COC1C(O)C(C)OC(OC2C(CO)O[C@@H](O[C@@H]3CC4CCC5C(CC[C@]6(C)[C@@H](C7=CC(=O)OC7)CC[C@]56O)[C@@]4(C)[C@H](O)C3)C(O)C2O)C1O` (some centres not stated), the Potency in assay [1] was 5 µM (active). The Potency entry in [2] and in [4] was “inactive” throughout.
Consider `CC1=CC2/C=C(\C)CCC(O)C(O)/C=C/C(=O)C23C(=O)NC(CC(C)C)C3C1C` (configuration not stated), for which the Potency in assay [1] was 13.1 µM (active). Also, the Potency entry in assay [2] and in assay [4] was “inactive” throughout.

The record behind these values is PubChem BioAssay (NCATS).
